Assay results: PubChem BioAssay AID651821 (The Scripps Research Institute Molecular Screening Center, 2012)
Hit rate of the full screen: of about 370,000 compounds, about 4,700 (1.3%) were called active. The sample as a whole holds a higher share of actives than the screen did. A number with no mark means an inactive call.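 The calls were made as follows: active = inhibition above the plate cutoff, the mean of all test compounds on that plate plus 3 SD (cut at about 35% in these data); inactive = the rest.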

Experiment: binders of r(CAG) RNA repeats, primary screen, biochemical, fluorescence (AID 651821);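 also: 0% = DMSO alone and 100% = 100 µM mitoxantrone as full dye displacement; higher means more dye released from RNA so lower well fluorescence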
Conditions: r(CAG) RNA repeat, TO-PRO-1 dye displacement fluorescence; at 3 µM; stronger effect = higher value

First: Cc1ccc(Cn2cc(COC(=O)N(C)Cc3ccccc3)nn2)cc1
Second: COc1ccc(Cn2cc(COC(=O)N(C)Cc3ccccc3)nn2)cc1
The inhibition of the first is higher: 0.63% for the first, -0.97% for the second.

First: COC(=O)c1c(-c2ccc(OC)cc2)c2c(c3c4cc(OC)ccc4n(S(=O)(=O)c4ccc(F)cc4)c13)C(=O)N(C)C2
Second: COC(=O)c1c(-c2ccc(OC)cc2)c2c(c3c4ccccc4n(S(=O)(=O)c4ccc(C)cc4)c13)C(=O)N(C)C2
The inhibition of the first is lower: 14.1% for the first, 14.9% for the second.

Going from `COC(=O)[C@]1(C#N)CC(=O)N(CC2CCCCC2)[C@@H]1c1ccccc1` to `CC1(C(=O)NS(=O)(=O)c2ccc(Cl)cc2)CCN1C(=O)CC1CCCC1` (configuration not stated), the inhibition rises from 0.85% to 9.21%.

First: CCOC(=O)C1Sc2[nH]c(=O)sc2C(c2ccc(Cl)cc2)C1C(=O)OCC (configuration not stated)
Second: Cc1ccccc1S(=O)(=O)NC(=O)C1(C)CCN1C(=O)C1(c2ccc(Cl)cc2)CC1 (configuration not stated)
The inhibition of the first is lower: 24.3% for the first, 33.6% for the second.

First: CC(OC(=O)c1ccccc1N1C(=O)C2C3CCC(C3)C2C1=O)C(=O)c1ccccc1 (configuration not stated)
Second: CC1CCN(C(=O)c2ccccc2NC(=O)Cc2ccccc2)CC1
The inhibition of the first is higher: -4.3% for the first, -6.63% for the second.

First: CC[C@H](C)[C@H]1CNC(=O)C(=O)N1CC1CCN(CCc2ccc(OC)c(OC)c2)CC1
Second: COc1ccc(CN(CCN2CCOCC2)C(=O)c2ccc(C)cc2)cc1OC
The inhibition of the first is higher: 3.94% for the first, 1.93% for the second.

Compared with `COc1ccccc1CCNC(=O)C1CCN(c2nc(C)cc(C)n2)CC1`, `Cc1ccccc1CN1CCCCC(NC(=O)Nc2ccccc2F)C1=O` (configuration not stated) is higher in inhibition: -2.28% for the first, 4.44% for the second.

Compared with `N#Cc1c(-c2ccc(F)cc2)cc(C2CC2)nc1SCC(=O)c1cccs1`, `CCSc1nc(-c2ccc(OC)cc2)cc(-c2ccc(OC)cc2)c1C#N` is lower in inhibition: 1.58% for the first, 0.76% for the second.

Going from `CC(C)CNS(=O)(=O)CC1NCCc2ccccc21` (configuration not stated) to `COc1ccc2c(c1)CN1CN(CCc3ccccc3)S(=O)(=O)CC21` (configuration not stated), the inhibition falls from 5.19% to 3.05%.

Going from `Nn1c(SCC(=O)Nc2ccc(S(N)(=O)=O)cc2)nnc1-c1n[nH]c2c1CCC2` to `COC(=O)Nc1ccc(S(=O)(=O)Nc2cc(OC)nc(OC)n2)cc1`, the inhibition falls from 3.81% to 1.9%.

Compared with `COC(=O)c1cc2c(c3c4ccccc4n(S(=O)(=O)c4cccc(C)c4)c13)C(=O)N(Cc1ccccc1)C2`, `COc1cccc(CNCCc2c[nH]c3ccccc23)c1OCc1ccccc1F` is lower in inhibition: 15.1% for the first, 4.43% for the second.

Going from `CC(=O)c1ccc(Nc2nc(C(N)c3ccccc3Cl)cs2)cc1` (configuration not stated) to `COc1cc(NS(=O)(=O)c2ccc(NC(=S)NC(=O)c3ccccc3)cc2)nc(OC)n1`, the inhibition rises from 2.58% to 24.5%.

Compared with `O=S1(=O)c2c(cccc2N2CCCCC2)O[C@H](COCc2ccccc2)CN1C1CC1`, `COC(=O)[C@]12C[C@H](CC(=O)NCC34CC5CC(CC(C5)C3)C4)C(=O)N(Cc3ccc(Cl)cc3Cl)C1=C[C@H](COCc1ccccc1)O[C@@H]2C` is higher in inhibition: 5.4% for the first, 10.5% for the second.

Compared with `O=C1Nc2ccccc2C1=NN=Cc1ccco1`, `O=C(CCCOc1ccccc1)Nc1cccc(C(=O)O)c1` is higher in inhibition: 3.21% for the first, 6.14% for the second.

Going from `COC(=O)[C@H](C(C)C)N(CCCc1cn(Cc2ccccc2)nn1)S(=O)(=O)c1ccc(F)cc1Br` to `Cc1ccc(S(=O)(=O)N(C)CC(=O)NCCc2c[nH]c3ccccc23)cc1`, the inhibition falls from 2.97% to 0.8%.

Compared with `C[C@H](NC(=O)[C@@H]1Cc2ccccc2CN1C(=O)OC(C)(C)C)C(=O)NC1CCCC1`, `O=C(Nc1ccccc1C(=O)O)c1ccc(N2C(=O)C3CC=CCC3C2=O)cc1` (configuration not stated) is higher in inhibition: -7.18% for the first, 13.8% for the second.

Compared with `CCCCNc1cccc2c1S(=O)(=O)N[C@@H](C)CO2`, `Cc1ccc(S(=O)(=O)CCC(=O)OCC(=O)N(C)C2CCS(=O)(=O)C2)cc1` (configuration not stated) is higher in inhibition: 0.84% for the first, 2.79% for the second.

Going from `O=C(C=CC(=O)Nc1ccc(F)cc1F)Nc1ccc(F)cc1F` to `COc1ccc(F)cc1S(=O)(=O)NCC(c1ccc2c(c1)OCO2)N1CCN(C)CC1` (configuration not stated), the inhibition falls from 0.56% to -3.68%.

First: O=C(CSc1nnc(-c2ccccn2)n1-c1ccc(Cl)cc1)Nc1ccccc1-c1ccccc1
Second: O=C(c1cc(-c2ccco2)nc2ccccc12)N(Cc1nnc(-c2ccc(Cl)cc2)o1)C1CC1
The inhibition of the first is lower: 8.25% for the first, 8.3% for the second.

Compared with `C=CCN1C(=O)[C@H](CC(=O)N2CCN(C(=O)OCC)CC2)[C@@]2(C(=O)OCC)CCCC=C12`, `COc1ccc(NC(=O)CSCc2ccc([N+](=O)[O-])cc2)cc1OC` is lower in inhibition: 0.1% for the first, -1.63% for the second.

First: CN(Cc1ccc2nsnc2c1)Cc1nc(Cc2cccc(F)c2)no1
Second: CN(CCc1ccccc1)C(=O)c1cccc(NC(=O)Cc2ccc([N+](=O)[O-])cc2)c1
The inhibition of the first is lower: -4.71% for the first, 1.94% for the second.

In the case of `O=C(CSCc1ccc([N+](=O)[O-])cc1)NCCSCc1ccccc1`, the inhibition is reported as -2.49%.

With `CCOC(=O)c1ccccc1N1C(=O)C2Sc3[nH]c(=O)sc3C(/C=C/c3ccccc3)C2C1=O` (configuration not stated) the inhibition was 54% (active).
In the case of `N#Cc1c(-c2ccccc2)cc(-c2ccccc2)nc1SCC(=O)O`, the inhibition is reported as 55% (active).
In the case of `NNc1cccc(C=Cc2ccccc2)cc1=O`, the inhibition is reported as 40.1% (active).
In the case of `O=c1oc2ccccc2cc1-c1csc(Nc2ccc(O)cc2)n1`, the inhibition is reported as 38.9% (active).
In the case of `Nc1[nH]c(=S)nc2nc(-c3ccccc3)c(-c3ccccc3)nc12`, the inhibition is reported as 41.4% (active).
In the case of `COc1cc(NS(=O)(=O)c2ccc(N/C=C(\C=O)c3nc4cc(Cl)ccc4o3)cc2)nc(OC)n1`, the inhibition is reported as 60.3% (active).
With `COC(=O)c1sc(-c2ccc(C(C)(C)C)cc2)cc1NC(=O)/C=C/C(=O)O` the inhibition was 36.6% (active).
In the case of `CN(C(=O)COC(=O)c1cc(-c2ccco2)nc2ccccc12)C1CCS(=O)(=O)C1` (configuration not stated), the inhibition is reported as 42.3% (active).
For `COc1ccc(S(=O)(=O)NCCc2c[nH]c3ccccc23)cc1OC`, the inhibition was 35.2% (active).
For `CC1(C(=O)NS(=O)(=O)c2ccc3ccccc3c2)CCN1C(=O)C1(c2ccc(Cl)cc2)CCC1` (configuration not stated), the inhibition was 68.5% (active).
In the case of `CCOc1cc(/C=C2/N=C(c3ccc(C(C)(C)C)cc3)OC2=O)cc(Cl)c1OS(C)(=O)=O`, the inhibition is reported as 67% (active).
For `O=C(Cc1ccccc1)Nc1ccc(C(=O)Nc2ccccc2C(=O)O)cc1`, the inhibition was 50.2% (active).
With `O=C(COc1ccc([N+](=O)[O-])cc1)Nc1cccc(C(=O)Nc2ccccc2C(=O)O)c1` the inhibition was 77.5% (active).
In the case of `O=C(CSCc1ccc([N+](=O)[O-])cc1)Nc1cccc(C(=O)Nc2ccccc2C(=O)O)c1`, the inhibition is reported as 67.2% (active).
